From PubChem BioAssay AID624418 (National Center for Advancing Translational Sciences (NCATS), 2012)
Hit rate of the full screen: of about 410,000 compounds, about 530 (0.13%) were called active. Another 5% or so got no clear call; they are omitted. Calls come from the whole dose curve; as a rule, active = well fitted inhibition curve with a large enough effect; inconclusive = small, poorly fitted or top-dose-only effect, or another doubt; inactive = no such curve, though single readings can be large or run the other way. The entries come from a sample that favours actives as a whole.

Assay: qHTS of GLP-1 Receptor Inverse Agonists: Cytotox Screen;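 note: loss of luciferase light is scored as toxicity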
Conditions: HEK293 cAMP-luciferase reporter cells, luminescence, 24 h; series mostly up to 38.3 µM; activity change, negative = inhibition: at the top concentration
Description: The overall goal of this project was to develop a novel assay for discovering small molecule ligands for class B1 G protein-coupled receptors (GPCRs). Very few agonists (or inverse agonists) with generally weak activity for this entire group of physiologically important receptors are known to date. To establish proof-of-principle that this critical bottleneck can be overcome with a suitable screening approach, our studies focused on the class B1 receptor for glucagon-like peptide-1 (GLP-1R), a potential therapeutic target for diabetes and neurodegenerative disease.
The assay was developed using a cell-based functional readout. Toward this goal, stably transfected HEK293 cell clones were established that co-express (i) a cAMP-responsive luciferase reporter gene, and (ii) constitutively active GLP-1R that upon ligand interaction inhibit (inverse agonists) the luciferase activity. In addition, two control cell lines were developed: (i) one that express only the cAMP-responsive reporter gene to enable initial exclusion of GLP-1R independent effects of candidate probes; and (ii) one with the reported gene cloned with another constitutively active orphan receptor GPR119 to enable exclusion of GLP-1R independent inhibitor effects of candidate inverse agonists.
To that end, this assay was optimized for 1536-well format and screened against the MLSMR. Then the same collection was run in this cytotoxicity assay where inhibition was the undesired outcome.
NIH Molecular Libraries Probe Production Network [MLPCN]
NIH Chemical Genomics Center [NCGC]
PI Name: Martin Beinborn, Tufts Medical Center
Six ul of cell suspension (200 cells/uL in DMEM + 10% Nu serum + 1% pen-strep) is dispensed in a white solid 1536-well plate. The plates are incubated for 12 hours at 37 deg C at 5% CO2 followed by addition of 23 nL compounds. After 24 hr incubation at 37 deg C and 5% CO2, 3 uL of luciferase assay detection reagent is added. A luminescence read is obtained on the PerkinElmer Viewlux after 12 min incubation at room temperature.
% is set by controls: 0 for no effect and ±100 for the full control effect; potency is the fitted concentration of half-maximal effect.

Row | Structure (SMILES) | Potency | activity change, negative = inhibition
1 | COc1ccc(-c2nc3cnccn3c2NC2CCCCC2)cc1-c1cccc(Cl)c1 |  | 77.1% (inactive)
2 | O=C(Nc1nnc(-c2ccccc2)o1)c1cccc(S(=O)(=O)N2CCOCC2)c1 | 10 µM (active) | 
3 | Nc1ccc(-c2sc(N)nc2-c2ccccc2)cc1 |  | 184% (inactive)
4 | Cc1cc(C)c2c(c1)cc(C)c1nnc(SCC(=O)Nc3cc(C)on3)n12 | 10 µM (active) | 
5 | NS(=O)(=O)c1ccc(NC(=O)COC(=O)c2c3c(nc4ccccc24)/C(=C\c2ccc4c(c2)OCO4)CCC3)cc1 |  | 80.2% (inactive)
6 | O=C(c1cc(S(=O)(=O)N2CCOCC2)ccc1F)N1CCC2(CC1)OCCO2 |  | -20.6% (inactive)
7 | c1cc2c(c(NC3=NCCCS3)c1)CCCC2 |  | -18% (inactive)
8 | O=C(Nc1ccc(OC(F)(F)F)cc1)c1ccc2c(c1)no[n+]2[O-] | 11.2 µM (active) | 
9 | CCN(CC)CCCC(C)n1c2nc(=O)[nH]c(=O)c-2nc2cc(Cl)ccc21 (stereo not given) |  | 490% (inactive)
10 | CCOC(=O)[C@]12Cc3cc(OC)ccc3[C@H]1N(C(C)C)C(=O)c1ccccc12 |  | -28.2% (inactive)
11 | O=C1N[C@H](Cc2c[nH]c3ccccc23)COC(=O)[C@H](Cc2ccc(F)cc2)C/C=C\C[C@H]1CC(=O)N(CCO)Cc1ccccc1 |  | -58.3% (inactive)
12 | Cc1ccc(NC(=O)N(Cc2ccc3c(c2)OCO3)C2CCN(Cc3ccccc3)CC2)cc1F |  | -0.237% (inactive)
13 | CCC1(CC(C)c2ccccc2)C(=O)NC(=O)NC1=O (stereo not given) |  | 9.72% (inactive)
14 | Cc1nnc(NC(=O)c2cccn(Cc3cccc(F)c3)c2=O)s1 |  | 4.13% (inactive)
15 | Cc1cccc(Cn2cccc(C(=O)Nc3ccc4c(c3)OCCO4)c2=O)c1 |  | 4.23% (inactive)
16 | COc1ccccc1OC(=O)c1ccc(C)c(S(=O)(=O)N2CCOCC2)c1 |  | 0.53% (inactive)
17 | NC(=O)c1sc2nc3c(c(-c4ccccc4)c2c1N)CCC3 |  | 56.3% (inactive)
18 | C=CC(=O)Nc1ccc(Nc2ccnc(Nc3ccc(N4CCN(C)CC4)cc3)n2)cc1 | 10 µM (active) | 
19 | C=CCC[C@@H](Cc1ccc(F)cc1)C(=O)OC[C@H](Cc1c[nH]c2ccccc12)NC(=O)[C@@H](CC=C)CC(=O)N(CCO)Cc1ccccc1 |  | 7.51% (inactive)
20 | CCOc1ccc2nc(Nc3nc4ccc(NC(C)=O)cc4s3)sc2c1 |  | 37.9% (inactive)
21 | O=C(Nc1ccc(Cl)cn1)Nc1cccs1 |  | 49.1% (inactive)
22 | COc1cccc2sc3cc(NCC[C@@H]4CCCN4C)ccc3c(=O)c12 |  | 221% (inactive)
23 | CC(C)c1ccc(C=NNc2ccc([N+](=O)[O-])cn2)cc1 |  | 44.1% (inactive)
24 | COc1ccc(CS(=O)/C(Cl)=C(/Cl)C(=O)Nc2ccc(OC)nc2)cc1 (stereo not given) | 3.98 µM (active) | 
25 | CCc1ccc(OCC(=O)N2CCN(CC(=O)Nc3ccccc3Cl)CC2)cc1 |  | -14.3% (inactive)
